Screening results (PubChem)
DT40 TDP1 CPT: growth inhibition of DT40 Tdp1-/-;hTDP1 cells with camptothecin (screen for TDP1 inhibitors). 420,000 compounds, 12% hits. chicken DT40 Tdp1-/-;hTDP1 cells + 20 nM CPT, ATP luminescence, 48 h. Potency, µM (series often up to 46.2 µM), for the others: at the top dose activity change, negative = growth inhibition, most hits filed as inhibitors; further: potency means the concentration at half of the fitted maximal effect; nearly all actives have a fitted effect of over 55% in size
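Chicken DT40 Tdp1-/- cells stably complemented with human TDP1 were seeded at 400 cells/well in medium containing 20 nM camptothecin, exposed to pin-transferred compounds, and grown at 37 °C for at least 48 hr. Viability was read as ATP luminescence.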
Giardia killer: kills Giardia lamblia; Giardia lamblia trophozoite viability; activity change, % at 7.66 µM, hits read low; AID 540267; 340,000 compounds, 0.15% hits; in the data active means activity change below about -80%; inconclusive means between about -30% and that limit;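 further: parasites exposed to compound for two days anaerobically before the ATP read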
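Trophozoite viability was measured as ATP-dependent luminescence, read 15-30 min after reagent addition. Before that, parasites at 100 cells/well were exposed to compounds for 48 h, anaerobically, at 37 deg C.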
DT40 TDP1 no CPT: qHTS for Inhibitors of human tyrosyl-DNA phosphodiesterase 1 (TDP1): qHTS in cells in absence of CPT; DT40 Tdp1-/- hTDP1 cells, no CPT, ATP luminescence, 48 h; Potency, µM (titrated, usually from 46.2 µM), for the others: top-dose activity change, negative = growth inhibition, actives largely listed as inhibitors; 420,000 compounds, 15% hits; AID 686978, 2013; further: potency means the concentration at half of the fitted maximal effect; nearly all actives have a fitted effect of over 55% in size
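Growth kinetics read by CellTiter-Glo luminescence after ≥48 hr at 37 °C. Cells: DT40 Tdp1-/- stably carrying human TDP1, 400 per well, compound exposure in the absence of CPT (DMSO vehicle).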
TDP1 block: inhibitors of human tyrosyl-DNA phosphodiesterase TDP1; Q9NUW8; recombinant TDP1, AlphaScreen DNA substrate cleavage; Potency, µM (top dose mostly 130 µM), for inactives: at the top dose activity change, negative = inhibition, usual class: inhibitors; 350,000 compounds, 0.28% hits; further: potency means the concentration at half of the fitted maximal effect; nearly all actives have a fitted effect of over 40% in size
Target sequence (Q9NUW8 whole entry, looked up): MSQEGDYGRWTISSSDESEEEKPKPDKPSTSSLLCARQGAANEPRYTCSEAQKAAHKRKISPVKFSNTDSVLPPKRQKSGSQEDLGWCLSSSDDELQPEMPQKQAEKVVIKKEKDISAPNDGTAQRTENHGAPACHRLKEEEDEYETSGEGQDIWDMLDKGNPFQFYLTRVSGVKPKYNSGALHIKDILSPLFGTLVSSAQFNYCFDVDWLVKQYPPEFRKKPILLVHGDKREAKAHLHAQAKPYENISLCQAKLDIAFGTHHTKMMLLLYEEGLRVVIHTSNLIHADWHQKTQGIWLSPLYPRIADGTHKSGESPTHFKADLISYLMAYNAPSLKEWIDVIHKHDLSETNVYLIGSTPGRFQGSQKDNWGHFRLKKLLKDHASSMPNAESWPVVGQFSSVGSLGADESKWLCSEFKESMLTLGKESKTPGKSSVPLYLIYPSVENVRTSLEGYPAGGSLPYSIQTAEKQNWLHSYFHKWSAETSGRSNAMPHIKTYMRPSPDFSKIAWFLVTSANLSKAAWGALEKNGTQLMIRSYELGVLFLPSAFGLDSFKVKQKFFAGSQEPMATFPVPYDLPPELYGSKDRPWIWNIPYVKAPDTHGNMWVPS
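Enzyme-compound mixtures sat 15 min at room temperature, followed by a 5 min reaction with 15 nM final substrate and 10 min with AlphaScreen beads. Recombinant human Tdp1 was used at 1 nM final.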
ELG1 DNA repair: inhibitors of ELG1-dependent DNA repair in HEK293T cells; Potency, µM (highest dose often 46.1 µM), without a hit: at the top dose activity change, negative = inhibition, hits mostly inhibitors; 330,000 compounds, 2.3% hits; HEK293T ELG1-luciferase reporter, luminescence, 16 h; DNA damage induced by 5-fluorouridine; AID 504467; further: potency means the concentration at half of the fitted maximal effect; nearly all actives have a fitted effect of over 55% in size
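HEK293T cells expressing luciferase-tagged ELG1 (2,000/well) received 5-Fluorouridine plus compound or DMSO for 16 hr at 37 °C. Luciferase was read by ONE-Glo luminescence after 30 min at room temperature.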
IL1B secr inh: blocks inflammasome-driven IL-1 beta release. activity change, % at 57.5 µM. 360,000 compounds, 4.7% hits. THP-1 LPS/ATP IL-1B secretion, AlphaLISA, 16 h; hits give low values; in the data active means activity change below about -50%; inconclusive means mostly about -30% to -49%
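Secreted IL-1B measured by AlphaLISA bead assay after 16 h compound exposure of THP-1 cells; compounds (final up to 57.5 uM) added 1 h before LPS (250 ng/mL) and ATP (1.25 mM) stimulation; lower signal means less secretion.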
Numbers without * were called inactive; i = inactive; ? = inconclusive; · = no result shown; [ ] = remark or other dose. This is a sample that favours compounds with a hit; in the whole collection about 19% have one here. Unless noted, the call rests on the fitted dose curve; in most records, active means well fitted curve in the direction sought with a large enough effect; inconclusive means small, poorly fitted or top-dose-only effect, or another doubt; inactive means no such curve, though single readings can be large; an effect the other way counts as inactive or inconclusive. On the % scale 0 is the no-effect control and ±100 the full control effect.

SMILES	DT40 TDP1 CPT	Giardia killer	DT40 TDP1 no CPT	TDP1 block	ELG1 DNA repair	IL1B secr inh
CCNC(=S)N(CCc1c(C)[nH]c2ccc(F)cc12)Cc1cccnc1	?	-20	26µM*	·	-26%	-4
c1cncc(-c2nnc(-c3cccnc3)nn2)c1	2.9µM*	-11	5.2µM*	4%	?	20
Cc1nnc(Sc2cc(C(=O)NC3CC3)c3ccccc3n2)s1	?	?	7.3µM*	·	-17%	-6
O=C(N/N=C1/SCC(=O)N1Cc1ccco1)c1ccccc1F	2%	-5	-5%	0%	?	1
CC(=NNC(=S)N1CC2CCC(CC2)C1)c1ccncn1	0.037µM*	-18	0.029µM*	·	·	0
CCOc1cccc(C(=O)Nc2ccc(-c3nc4cc(C)cc(C)c4o3)cc2)c1	-11%	·	-5%	·	·	·
COc1ccc(OC)c(NC(=O)c2cc(-c3ccc(Cl)s3)nc3ccccc23)c1	-28%	·	15µM*	-3%	·	·
CN(c1ccc(F)cc1)S(=O)(=O)N1CCCC(C(=O)NCc2cccc(Br)c2)C1 (stereo not given)	15µM*	·	12µM*	-13%	·	·
O=C(COc1cc(F)ccc1[N+](=O)[O-])Nc1cc(S(=O)(=O)N2CCCC2)ccc1Cl	?	-19	?	-5%	-11%	-7
COc1cc(/C=N/NC(N)=S)ccc1OCc1ccc(C)cc1	5.2µM*	0	10µM*	7%	?	-19
CCCNC(=O)C1(C)CCCN(C(=O)c2cccc(Cl)c2)C1 (stereo not given)	5%	·	-5%	·	·	-5
CCCCC(=O)N(C)c1c(CC)nc2c(OCCC)cccn12	-29%	·	-23%	·	·	17
O=C1c2cccnc2-c2ncccc21	1%	0	-15%	5%	19%	6
O=C(CCC1CCCCC1)NNC(=O)c1cnccn1	?	-22	?	8%	-10%	56
CN(CC(=O)Nc1ccc(Cl)c(C(F)(F)F)c1)C(=O)c1cc(=O)c2ccccc2o1	?	-1	?	1%	-29%	19
CC(=O)N1CCCc2cc(S(=O)(=O)NCc3ccc(C)cc3)ccc21	?	-9	13µM*	2%	-3%	9
COc1ccc(-c2noc(CCCC(=O)NC3CCCCC3)n2)cc1	21µM*	3	23µM*	1%	-1%	-29
O=C(N/N=C/c1ccc2c(c1)OCO2)c1cc(-c2ccco2)nc2ccccc12	9.2µM*	-12	7.3µM*	-15%	1%	20
Cc1ccc(Nc2nc(N)nc(CCl)n2)c(C)c1	6.5µM*	-17	10µM*	·	?	-89*
N#CC1=C(N)Oc2cc3ccccc3cc2C1c1cccnc1 (stereo not given)	8.2µM*	-6	7.3µM*	-8%	15%	-12
O=C(COC(=O)CC1CC2CCC1C2)Nc1ccc(Cl)c(S(=O)(=O)N2CCOCC2)c1 (stereo not given)	16µM*	10	?	-3%	-30%	44
O=C(NNC(=S)NC(=O)c1ccccc1[N+](=O)[O-])c1ccc(Cl)cc1Cl	?	-13	?	9%	-27%	21
CC(C)c1ccc(/C=N/NC(=O)c2ccccn2)cc1	0.033µM*	-30	-11%	4%	?	-53*
CCN(C(=O)c1cn(CC)c(=O)c2cc(OC)c(OC)cc12)c1ccccc1F	-28%	·	21µM*	3%	·	·
CCN(CCCNC(=O)c1cc2c(=O)n(C)c3ccccc3c2s1)c1ccccc1	?	·	15µM*	-2%	·	·
SMILES	DT40 TDP1 CPT	Giardia killer	DT40 TDP1 no CPT	TDP1 block	ELG1 DNA repair	IL1B secr inh
COc1cc(C(=O)Nc2ccc(S(=O)(=O)N(C)c3ccccc3)cc2)cc(OC)c1OC	16µM*	-3	?	5%	?	?
CC1CCc2c(C(=O)Nc3ccc(N4CCOCC4)cc3)csc2C1 (stereo not given)	0%	-17	?	5%	-14%	-4
O=C(COc1ccccc1)Nc1cc(C(F)(F)F)ccc1N1CCCC1	?	3	?	-1%	?	-1
O=C(CCOc1ccccc1)Nc1ccccc1F	2%	22	-7%	·	?	6
O=C(CN(Cc1ccccc1)S(=O)(=O)c1ccc(F)cc1)NCc1cccnc1	-7%	2	-21%	1%	-20%	16
CC(C)(C)Sc1ccc2nc3c(n2c1)CCCC3	21µM*	0	5.8µM*	-8%	?	-16
CCc1ccc(/C=N/NC(=O)c2cc(C3CC3)nc3ccc(Br)cc23)s1	2.6µM*	0	4.6µM*	4%	7.3µM*	24
O=C(O)c1ccccc1/C=N/NC(=O)c1cc(-c2ccco2)nc2ccccc12	1%	-11	1%	·	0%	42
Cc1cc(C)c(NC(=O)CSc2nc3c([nH]c4ccccc43)c(=O)n2C)c(C)c1	?	·	?	-4%	·	·
Cc1ccccc1-c1noc(-c2cc(C(C)C)[nH]n2)n1	?	·	?	0%	·	·
O=[N+]([O-])c1ccc(Oc2ccc(-c3cnc4ccccc4n3)cc2[N+](=O)[O-])cc1	10µM*	10	15µM*	0%	?	7
Cc1cc(C)nc(Sc2ccc(/C=C(\C#N)C(N)=O)o2)n1	0%	3	7%	-3%	-20%	3
COc1ccc(OC)c(CNC(=O)CCn2c(=O)c3cccn3c3ccc(F)cc32)c1	?	-4	?	0%	0%	23
Cn1nccc1C(=O)Nc1ccc(S(=O)(=O)N2CCCC2)cc1	-2%	14	-8%	1%	-20%	13
C=CCN=C1NN=C(c2ccc3c(c2)OCCO3)CS1	-29%	-28	-30%	2%	?	6
CCN(CC(=O)NCc1cccs1)C(=O)c1ccc([N+](=O)[O-])o1	-15%	-91*	-14%	6%	-12%	-2
Cc1cc(C)c2nc(N3CCC(C(=O)N4CCN(c5ncccn5)CC4)CC3)sc2c1	16µM*	-10	?	7%	?	-78*
C(=C\c1ccco1)/C1=NN(c2ccccc2)C(c2ccco2)C1 (stereo not given)	?	0	23µM*	?	?	-7
CNC(=O)c1ccccc1Sc1cccc2cccc(C(=O)O)c12	0%	0	10%	·	1%	7
Cc1nc(-c2cccc(F)c2)sc1CCNC(=O)c1ccc(F)c(F)c1	?	·	?	4%	·	·
